Screening results deposited in PubChem by National Center for Advancing Translational Sciences (NCATS).
Most compounds without a hit are left out; they make up all but 7.5% or so of the library.
Luc counter: blocks Kinase-Glo luciferase, a counter-screen artifact; Q27757; Kinase-Glo luciferase, ATP luminescence, 8 min; Potency, µM (highest dose often 38.3 µM), for inactives: at the highest dose activity change, negative = inhibition, hits mostly inhibitors; actives 0.28% (n = 200,000); further: on the % scale 0 is the no-effect control and ±100 the full control effect; nearly all actives have a fitted effect of over 60% in size
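Compounds were added to a substrate mix at pH 7.2 (50 mM imidazole, 10 uM ATP, within the enzyme's linear range), followed by Kinase-Glo detection reagent; luminescence was measured after 8 minutes at ambient temperature.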
Rab9 promoter act: Rab9 promoter activation; Huh7 Rab9 promoter-luciferase reporter, luminescence, 24 h; Potency, µM (series often up to 9.22 µM), inactives show at the top dose activation, negative = inhibition, hits mostly activators; actives 2.8% (n = 320,000); AID 485297; further: % of control where 0% means no effect; nearly all actives have a fitted effect of over 60% in size
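Cell-based reporter: Huh7 stable for Rab9 promoter-driven luciferase, plated in reduced-serum medium with 10% FBS at 1500 cells/well, compound-treated 24 h at 37 °C, luminescence read after 10 min reagent.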
NPC1 promoter act: activates the NPC1 promoter. Huh7 NPC1 promoter luciferase reporter, 24 h. Potency, µM (top dose mostly 9.22 µM), inactives show top-dose activation, most hits filed as activators. actives 2.4% (n = 320,000); further: % of control where 0% means no effect; nearly all actives have a fitted effect of over 60% in size
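Luminescence from an NPC1 promoter-driven luciferase reporter in stably transfected Huh7 cells was measured after 24 h compound treatment at 37 °C, followed by 10 min ambient incubation with luciferase detection reagent.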
FLuc counter: counter-screen for miR-21 project: firefly luciferase inhibitors or activators; P08659; purified FLuc, Km substrates, luminescence inhibition; Potency, µM (series often up to 57.5 µM), inactives show top-dose activity change, negative = inhibition, most hits filed as inhibitors; actives 6.9% (n = 360,000); AID 588342;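 further: plate controls were vehicle for no effect and reference inhibitor for full effect; nearly all actives have a fitted effect of over 55% in size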
Target sequence (P08659 whole entry, looked up): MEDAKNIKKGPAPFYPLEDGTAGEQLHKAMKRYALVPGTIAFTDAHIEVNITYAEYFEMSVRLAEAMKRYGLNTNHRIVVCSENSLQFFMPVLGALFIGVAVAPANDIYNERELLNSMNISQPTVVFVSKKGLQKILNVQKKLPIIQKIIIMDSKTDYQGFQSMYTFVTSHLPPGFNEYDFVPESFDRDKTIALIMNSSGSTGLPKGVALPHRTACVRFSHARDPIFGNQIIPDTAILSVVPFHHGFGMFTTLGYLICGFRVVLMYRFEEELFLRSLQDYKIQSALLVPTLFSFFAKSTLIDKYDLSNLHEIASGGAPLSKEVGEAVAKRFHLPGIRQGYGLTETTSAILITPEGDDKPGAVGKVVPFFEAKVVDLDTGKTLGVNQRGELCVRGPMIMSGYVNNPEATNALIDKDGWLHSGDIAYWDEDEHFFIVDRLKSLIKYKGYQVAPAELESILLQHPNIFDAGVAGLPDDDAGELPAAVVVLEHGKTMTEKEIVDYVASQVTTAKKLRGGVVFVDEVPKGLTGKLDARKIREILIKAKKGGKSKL
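Purified P. pyralis luciferase, 10 nM final, with Km-level 10 uM D-luciferin and 10 uM ATP in 50 mM Tris acetate pH 7.5, 10 mM Mg acetate, 0.01% Tween-20, 0.05% BSA; 6-point qHTS titration about 60 µM downward; luminescence read.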
ELG1 genotoxic: genotoxicity induction in ELG1-luciferase HEK293T cells; HEK293T ELG1-luciferase reporter, luminescence, 16 h; Potency, µM (doses to about 46 µM), for inactives: at the top dose activity change, positive = activation, hits mostly activators; actives 1.3% (n = 330,000); AID 504466; further: % of control where 0% means no effect; nearly all actives have a fitted effect of over 60% in size
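16 hr compound incubation (37 °C, 5% CO2) of HEK293T cells carrying luciferase-tagged ELG1; luciferase then measured by ONE-Glo luminescence after 30 min at RT.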
SMN2 splice enh: enhancers of SMN2 splice variant expression; HEK293 SMN2-luciferase splicing reporter, luminescence, 30-36 h; Potency, µM (doses to about 46.1 µM), for the others: top-dose activity change, positive = activation, usual class: activators; actives 2.8% (n = 210,000); further: % of control where 0% means no effect; nearly all actives have a fitted effect of over 55% in size
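HEK293 cells carry an SMN2 […]–luciferase reporter in which exon 7 inclusion puts luciferase in frame. Cells were plated 10-12 h before compound addition, then incubated 30-36 h at 37C. ONE-Glo luminescence was read; sodium butyrate at 4.5 mM final served as control.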
* marks the source's active call; other numbers are inactive results; ? = inconclusive; . = no result given; [ ] = dose if it differs, or a comment. The call rests on the fitted dose curve; in most records, active means well fitted curve in the direction sought with a large enough effect; inconclusive means small, poorly fitted or top-dose-only effect, or another doubt; inactive means no such curve, though single readings can be large; an effect the other way counts as inactive or inconclusive. Potency means the concentration at half of the fitted maximal effect.

SMILES | Luc counter | Rab9 promoter act | NPC1 promoter act | FLuc counter | ELG1 genotoxic | SMN2 splice enh
Cc1ccc(NC(=O)c2c(C)noc2C)cc1 | -2% | -2% | 0% | 3% | 3% | -18%
CC(=O)Nc1ccc(NC(=O)C(C)OC(=O)c2ccc3[nH]c(C)c(C)c3c2)cc1 (centres undefined) | . | -2% | -2% | -13% | -2% | .
COc1cccc(NC(=O)CSc2ncc(S(=O)(=O)c3ccccc3)c(=O)[nH]2)c1 | . | -6% | -1% | -3% | -1% | .
O=C(CSc1nc(-c2ccccc2)ns1)N1CCOCC1 | -3% | 2.8µM* | 2.5µM* | ? | 23µM* | .
NC1=N[C@H](c2ccc(Cl)cc2)N(c2ccc(S(=O)(=O)Nc3ncccn3)cc2)C(N)=N1 | -1%[7.66 µM] | . | . | . | . | -11%[9.22 µM]
NC(C(=O)O)c1cc(O)c(Cl)c(O)c1 (centres undefined) | . | . | . | . | . | 8%
Cc1cc(C)c2nc(-c3ccncc3)cc(C(=O)N3CCN(Cc4ccccc4Cl)CC3)c2c1 | . | 1% | -1% | 15µM* | -14% | .
CCOC(=O)C1CCN(C(=O)/C=C/c2ccc3c(c2)OCO3)CC1 | . | 0.79µM* | 0.45µM* | 15µM* | ? | .
COC(=O)COC(=O)c1ccccc1NC(=O)c1ccccc1 | 0% | -6% | 0% | ? | 0% | -8%
COc1ccc(NC(=O)Nc2cccc(-c3cn4cccnc4n3)c2)cc1 | . | . | . | 1.7µM* | . | 5%
COc1ccccc1CN1CCCC(CN(CCN(C)C)C(=O)C2CCCC2)C1 (centres undefined) | . | -1% | -1% | 0% | 0% | .
COc1cccc(NC(=O)c2oc3ccc(S(=O)(=O)N(C)C4CCCCC4)cc3c2C)c1 | . | . | . | -2% | . | .
Cc1ccccc1OCc1nnc2c3cnn(C)c3ncn12 | -9% | 4µM* | 3.2µM* | 21µM* | ? | 19%
CCOc1ccc(C(CC(=O)O)NC(=O)Cc2ccc(Cl)cc2)cc1 (centres undefined) | . | -2% | 0% | -2% | 0% | .
COc1ccccc1-c1cc(C(=O)NC2CCCC2)no1 | . | ? | ? | 19µM* | ? | .
COc1ccc(OCC(=O)Nc2cc(S(=O)(=O)N3CCCC3)ccc2Cl)cc1 | . | -6% | -4% | 0% | 2% | .
COc1cccc(-c2noc(C3CC(=O)N(c4ccc(F)cc4)C3)n2)c1OC (centres undefined) | . | . | . | 5% | . | .
CN(CCc1ccccc1)C(=O)c1cccc(NC(=O)Cc2cccc([N+](=O)[O-])c2)c1 | . | . | . | . | -5% | .
c1c2c(cc3sc(N4CCCCC4)nc13)OCO2 | 13µM* | 0.32µM* | 0.4µM* | 0.67µM* | ? | 3.2µM*
Cc1cccc(NC(=O)c2ccc3c(=O)n4c(nc3c2)CCCCC4)n1 | . | 0.5µM* | 1.3µM* | 4.8µM* | ? | .
CC1=NN(c2ccccc2)C(=O)/C1=C/c1ccc[nH]1 | 2% | 3% | 16% | 17µM* | ? | 10µM*
O=C(O)c1cccc(NC(=O)c2cn(-c3ccccc3)nc2-c2ccc(F)cc2)c1 | . | 22% | -4% | 4.8µM* | 9% | .
O=c1cc(-c2ccc3c(c2)OCCO3)oc2ccc(Cl)cc12 | -15% | 0.45µM* | 0.63µM* | 0.38µM* | 2.9µM* | 2.5µM*
CC(=O)Nc1ccc(-c2csc(NC(=O)C3CC(=O)N(c4ccc5c(c4)OCCO5)C3)n2)cc1 (centres undefined) | . | 2% | -1% | -17% | -6% | .
COc1ccccc1CC(=O)Nc1ccc2c(c1)OC1(CCCC1)O2 | . | . | . | . | -1% | .
SMILES | Luc counter | Rab9 promoter act | NPC1 promoter act | FLuc counter | ELG1 genotoxic | SMN2 splice enh
O=C(N/N=C/c1ccc(F)cc1)c1ccccc1 | -21% | 2µM* | 2.8µM* | 12µM* | ? | 18µM*
COc1ccccc1CNC(=O)C1CCC(CNS(=O)(=O)c2ccc3c(c2)CCCC(=O)N3)CC1 (centres undefined) | . | . | . | 6% | . | .
Cc1ccc2oc(-c3cccc(NC(=O)Cn4cnc5c(=O)n(C)c(=O)n(C)c54)c3)nc2c1 | -5% | 18% | 13% | 3.8µM* | 17% | -26%
Cc1ccc(/C=C2/Sc3ccc(C(=O)NCCN4CCOCC4)cc3NC2=O)cc1 | . | 1% | -3% | ? | 4% | .
CC(=O)SC1CC2=CC(=O)CC[C@@]2(C)C2CC[C@@]3(C)[C@@H](CC[C@@]34CCC(=O)O4)C12 (some centres undefined) | -7% | . | . | . | . | -22%
COc1ccc(CNC(=O)Cn2c(=O)nc(-c3ccccc3F)c3cc(Cl)ccc32)cc1 | . | . | . | 6% | . | .
COc1ccc(/C=C(\C#N)c2nc(-c3cc(Cl)ccc3OC)cs2)cc1 | . | . | . | -7% | . | -3%
CN(C)c1ccc(-c2nc3cc(N)ccc3o2)cc1 | . | 0.32µM* | 0.32µM* | 0.19µM* | 0.52µM* | .
Cc1ccc(-c2cc(C(=O)N3CCCc4ccccc43)no2)cc1 | 1% | 3.2µM* | ? | 4.3µM* | ? | ?
CN1OC(COC(=O)c2ccccc2)CC1c1ccccc1 (centres undefined) | -4% | 8% | ? | 6.7µM* | 3% | -13%
CC(C)C(=O)Nc1ccc(Sc2ccc(F)cc2)cc1 | -1% | -1% | -3% | 1% | 0% | -8%
CCS(=O)(=O)Nc1cccc(-c2nc3cccnc3s2)c1 | . | ? | ? | 19µM* | 4% | .
CN(C)c1ccc(-c2nc3ccccn3c2Nc2ccc3c(c2)OCCO3)cc1 | . | . | . | 2.4µM* | . | ?
COc1ccc(Cl)cc1NC(=O)CN1CCN(S(=O)(=O)N2CCCCC2)CC1 | . | -2% | -5% | 3% | -6% | .
O=C1CCNc2ccc(-c3ccccc3)cc21 | -1% | 22% | ? | 15µM* | ? | ?
CC1CN(c2ccc(Cl)cc2)c2nc3c(c(=O)n(CC(=O)O)c(=O)n3C)n2C1 (centres undefined) | . | . | . | 3% | . | -3%
COCCCn1c(SCC(=O)OC2CCCCC2)nnc1-c1ccco1 | -3% | 3% | 1% | 12µM* | -2% | -2%
COC(=O)C(Cc1ccc(O)cc1)N1Cc2ccccc2C1=O (centres undefined) | . | 1.8µM* | 4µM* | 15µM* | ? | .
CC(=O)c1ccc(OC(=O)CCNC(=O)c2ccccc2)cc1 | . | . | . | . | 3% | .
CC(C)C(Nc1ncnc2c1oc1ccccc12)C(=O)O (centres undefined) | . | 1% | -2% | -16% | 5% | .
CCCC(=O)Nc1ccc(-c2nc3cc(C)ccc3o2)cc1 | 0% | 0.5µM* | 0.5µM* | 0.54µM* | ? | 1.3µM*
Cc1ccc2nc3c(c(N)c2c1)CCN3c1ccccc1 | 2% | 2% | 17% | 19µM* | 0% | -48%
